Test results reported in PubChem BioAssay AID720597 (Broad Institute, 2013).
Results with a measured potency or affinity are listed apart.

Target: NAD-dependent protein deacylase sirtuin-5, mitochondrial (Homo sapiens) (UniProt Q9NXA8)
Assay: blockers of sirtuin-5 peptide desuccinylation – biochemical, fluorescence imaging, cherry-pick, set 6, dose response (AID 720597);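 also: lower AMC signal can also come from blocking the trypsin step; 0% = median of neutral control wells and -100% = median of positive control wells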
Details: Purified SirT5, succinyl-peptide-AMC/trypsin fluorescence; series mostly up to 15 µM; activity change, negative = inhibition: at the top concentration;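 active = fitted half-maximal dose no more than twice the top valid tested dose, for compounds that lower signal; inconclusive = fit invalid, or curve flat with activity between -70 and -30; inactive = potency past limit, curve flat within ±30, or signal increasing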

NAD-dependent protein deacylase sirtuin-5, mitochondrial (Homo sapiens), sequence (Q9NXA8 whole entry, looked up): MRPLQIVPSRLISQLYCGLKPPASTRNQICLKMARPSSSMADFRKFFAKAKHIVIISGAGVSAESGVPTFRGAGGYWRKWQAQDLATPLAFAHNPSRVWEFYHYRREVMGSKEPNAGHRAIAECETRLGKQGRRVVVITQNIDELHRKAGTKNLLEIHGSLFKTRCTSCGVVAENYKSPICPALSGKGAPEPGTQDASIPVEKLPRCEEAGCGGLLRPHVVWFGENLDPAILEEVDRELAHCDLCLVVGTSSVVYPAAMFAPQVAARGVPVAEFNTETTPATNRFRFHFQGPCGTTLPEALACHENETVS

Activity change, negative = inhibition, inactive:
CC1C(=O)N2CCCc3cc(S(=O)(=O)N4CCCC4)cc1c32 (stereo unspecified) 36.2%, COc1ccc(S(=O)(=O)N(C)C[C@H]2Oc3ccc(NC(=O)NC4CCCCC4)cc3C(=O)N([C@@H](C)CO)C[C@@H]2C)cc1 -0.523%, C[C@H](CO)N1C[C@H](C)[C@@H](CN(C)Cc2ccc(C(F)(F)F)cc2)OCCCC[C@H](C)Oc2ccc(NS(=O)(=O)c3cccs3)cc2C1=O -3.35%, COc1ccc(NC(=O)N(C)C[C@@H]2Oc3ccc(NS(=O)(=O)c4ccc(F)cc4)cc3C(=O)N([C@H](C)CO)C[C@H]2C)cc1 -31.2%, C[C@H](CO)N1C[C@H](C)[C@H](CN(C)C(=O)c2ccccc2F)Oc2ncc(Br)cc2C1=O -2.09%, C[C@@H]1CN([C@H](C)CO)C(=O)c2cccc(NC(=O)c3nc4ccccc4s3)c2O[C@@H]1CN(C)C(=O)NC1CCCCC1 -1.95%, C[C@H]1CCCCO[C@@H](CN(C)Cc2ccc(C(F)(F)F)cc2)[C@@H](C)CN([C@@H](C)CO)C(=O)c2cc(NS(=O)(=O)c3ccc(F)cc3)ccc2O1 -29.9%, C[C@@H]1CN([C@@H](C)CO)C(=O)c2cccc(N(C)C)c2O[C@@H]1CN(C)Cc1ccccc1 35.5%, C[C@H](CO)N1C[C@H](C)[C@H](CN(C)C(=O)c2ccc3c(c2)OCO3)Oc2cc(/C=C/c3ccccc3)ccc2S1(=O)=O -4.94%, CC(C)CC#Cc1ccc2c(c1)O[C@H](CN(C)C(=O)c1cccc(F)c1)[C@@H](C)CN([C@H](C)CO)S2(=O)=O -1.6%, C[C@@H]1CN([C@H](C)CO)C(=O)c2cccc(N(C)C)c2O[C@@H]1CN(C)C(=O)NC1CCCCC1 -11.7%
